# The supplement of paper PMC11738630
# Test system: Salmonella enterica serovar Typhimurium 14028s
# Test: approximate change in surviving CFU after surface colonization relative to water-only control (log10 CFU/mL change); higher = more surviving bacteria (less inhibition of surface colonization)
# Conditions: not stated (Biolog proprietary concentration), surface: plastic 96-well plate, 20-24 h at 25 °C
smiles,measurement,setting,value
CO[C@@H]1O[C@H](CO)[C@@H](O)[C@H](O)[C@H]1O [b-Methyl-D-Glucoside],approximate change in surviving CFU (log10),"Biolog plate: PM2, Biolog well: C7",1.33
OCc1ccccc1O[C@@H]1O[C@H](CO)[C@@H](O)[C@H](O)[C@H]1O [Salicin],approximate change in surviving CFU (log10),"Biolog plate: PM2, Biolog well: D2",0.0215
OC[C@@]12OC[C@@H](O1)[C@@H](O)[C@@H](O)[C@@H]2O [Sedoheptulosan],approximate change in surviving CFU (log10),"Biolog plate: PM2, Biolog well: D3",0.451
O=C(CO)[C@@H](O[C@H]1O[C@H](CO)[C@@H](O)[C@H](O)[C@H]1O)[C@H](O)[C@H](O)CO [Turanose],approximate change in surviving CFU (log10),"Biolog plate: PM2, Biolog well: D7",0.88
CC(O)(CC(=O)O)C(=O)O (stereo not drawn) [Citramalic Acid],approximate change in surviving CFU (log10),"Biolog plate: PM2, Biolog well: E4",0.687
O=C(O)c1ccccc1O [2-Hydroxy Benzoic Acid (Salicylic Acid)],approximate change in surviving CFU (log10),"Biolog plate: PM2, Biolog well: E6",-1.72
O=C(O)c1ccc(O)cc1 [4-Hydroxy Benzoic Acid],approximate change in surviving CFU (log10),"Biolog plate: PM2, Biolog well: E7",-0.58
C=C(CC(=O)O)C(=O)O [Itaconic Acid],approximate change in surviving CFU (log10),"Biolog plate: PM2, Biolog well: E11",-3.95
O=C(O)C(=O)O [Oxalic Acid],approximate change in surviving CFU (log10),"Biolog plate: PM2, Biolog well: F4",0.429
NCCCC[C@@H](N)C(=O)O [D-Lysine],approximate change in surviving CFU (log10),"Biolog plate: PM3, Biolog well: C7",-0.107
NCCc1ccccc1 [B-Phenylethyl-amine],approximate change in surviving CFU (log10),"Biolog plate: PM3, Biolog well: E2",-0.129
"CC(O)C(N)=O (racemic) [D,L-Lactamide]",approximate change in surviving CFU (log10),"Biolog plate: PM3, Biolog well: E7",-1.78
Nc1cc[nH]c(=O)n1 [Cytosine],approximate change in surviving CFU (log10),"Biolog plate: PM3, Biolog well: F5",1.14
Nc1nc2[nH]cnc2c(=O)[nH]1 [Guanine],approximate change in surviving CFU (log10),"Biolog plate: PM3, Biolog well: F6",-2.83
Cc1c[nH]c(=O)[nH]c1=O [Thymine],approximate change in surviving CFU (log10),"Biolog plate: PM3, Biolog well: F8",-0.58
O=c1[nH]c(=O)c2nc[nH]c2[nH]1 [Xanthine],approximate change in surviving CFU (log10),"Biolog plate: PM3, Biolog well: G1",0.408
C[C@H](N)C(=O)N[C@@H](CC(=O)O)C(=O)O,approximate change in surviving CFU (log10),"Biolog plate: PM3, Biolog well: H1",0.58
C[C@H](N)C(=O)N[C@H](C(=O)O)[C@@H](C)O,approximate change in surviving CFU (log10),"Biolog plate: PM3, Biolog well: H7",-0.0215
O=C(O)CCC(=O)O [Succinic Acid],approximate change in surviving CFU (log10),"Biolog plate: PM1, Biolog well: A5",0.515
OC[C@H]1OC(O)[C@H](O)[C@@H](O)[C@H]1O (stereo partly drawn) [D-Galactose],approximate change in surviving CFU (log10),"Biolog plate: PM1, Biolog well: A6",1.59
O=C(O)C(O)C(O)C(=O)O (stereo not drawn) [m-Tartaric Acid],approximate change in surviving CFU (log10),"Biolog plate: PM1, Biolog well: E2",1.04
O=P(O)(O)O[C@H]1O[C@H](CO)[C@@H](O)[C@H](O)[C@H]1O [D-Glucose-1-Phosphate],approximate change in surviving CFU (log10),"Biolog plate: PM1, Biolog well: E3",1.4
O=C(O)[C@@H](O)[C@H](O)[C@H](O)[C@@H](O)C(=O)O [Mucic Acid],approximate change in surviving CFU (log10),"Biolog plate: PM1, Biolog well: F8",1.38
O=C(O)C[C@@H](O)C(=O)O [D-Malic Acid],approximate change in surviving CFU (log10),"Biolog plate: PM1, Biolog well: G11",1.05
O=C(O)C[C@H](O)C(=O)O [L-Malic Acid],approximate change in surviving CFU (log10),"Biolog plate: PM1, Biolog well: G12",1.01
O=C(O)Cc1ccc(O)cc1 [p-Hydroxy Phenyl Acetic Acid],approximate change in surviving CFU (log10),"Biolog plate: PM1, Biolog well: H2",-2.12
OC[C@H]1O[C@@H]2O[C@H]3[C@H](O)[C@@H](O)[C@@H](O[C@H]4[C@H](O)[C@@H](O)[C@@H](O[C@H]5[C@H](O)[C@@H](O)[C@@H](O[C@H]6[C@H](O)[C@@H](O)[C@@H](O[C@H]7[C@H](O)[C@@H](O)[C@@H](O[C@H]8[C@H](O)[C@@H](O)[C@@H](O[C@H]1[C@H](O)[C@H]2O)O[C@@H]8CO)O[C@@H]7CO)O[C@@H]6CO)O[C@@H]5CO)O[C@@H]4CO)O[C@@H]3CO [b-Cyclodextrin],approximate change in surviving CFU (log10),"Biolog plate: PM2, Biolog well: A4",1.01
OC[C@H]1OC(O[C@H]2[C@H](O)[C@@H](O)C(O[C@H]3[C@H](O)[C@@H](O)[C@@H](O)O[C@@H]3CO)O[C@@H]2CO)[C@H](O)[C@@H](O)[C@@H]1O (stereo partly drawn) [Dextrin],approximate change in surviving CFU (log10),"Biolog plate: PM2, Biolog well: A6",0.665
O=C(O)[C@H]1O[C@@H](O)[C@H](O)[C@@H](O)[C@H]1O [Pectin],approximate change in surviving CFU (log10),"Biolog plate: PM2, Biolog well: A12",-0.343
CC(=O)N[C@H]1[C@H]([C@H](O)[C@H](O)CO)OC(O)(C(=O)O)C[C@@H]1O (stereo partly drawn) [N-Acetyl-Neuraminic Acid],approximate change in surviving CFU (log10),"Biolog plate: PM2, Biolog well: B2",1.09
OC[C@H](O)C(O)[C@@H](O)CO [L-Arabitol],approximate change in surviving CFU (log10),"Biolog plate: PM2, Biolog well: B7",1.12
O=C[C@H](O)[C@@H](O)[C@H](O)[C@H](O)CO[C@@H]1O[C@H](CO)[C@@H](O)[C@H](O)[C@H]1O [Gentiobiose],approximate change in surviving CFU (log10),"Biolog plate: PM2, Biolog well: C1",1.09
OC[C@H]1O[C@H](OC[C@H]2O[C@H](O[C@]3(CO)O[C@H](CO)[C@@H](O)[C@@H]3O)[C@H](O)[C@@H](O)[C@@H]2O)[C@H](O)[C@@H](O)[C@H]1O [D-Raffinose],approximate change in surviving CFU (log10),"Biolog plate: PM2, Biolog well: D1",0.494
OC[C@H]1O[C@H](OC[C@H]2O[C@H](OC[C@H]3O[C@H](O[C@]4(CO)O[C@H](CO)[C@@H](O)[C@@H]4O)[C@H](O)[C@@H](O)[C@@H]3O)[C@H](O)[C@@H](O)[C@H]2O)[C@H](O)[C@@H](O)[C@H]1O [Stachyose],approximate change in surviving CFU (log10),"Biolog plate: PM2, Biolog well: D5",1.37
CCCCCC(=O)O [Caproic Acid],approximate change in surviving CFU (log10),"Biolog plate: PM2, Biolog well: E2",-0.859
COC(=O)[C@@H](C)O [D-Lactic Acid Methyl Ester],approximate change in surviving CFU (log10),"Biolog plate: PM2, Biolog well: F1",-0.15
O=C(O)[C@]1(O)C[C@@H](O)[C@@H](O)[C@H](O)C1 [Quinic Acid],approximate change in surviving CFU (log10),"Biolog plate: PM2, Biolog well: F6",1.09
O=C(O)CCCCCCCCC(=O)O [Sebacic Acid],approximate change in surviving CFU (log10),"Biolog plate: PM2, Biolog well: F8",0.429
